Reference: the supplement of paper PMC10720658
± gives the standard deviation of the averaged measurements.

test system: AEK1 (Tb927.3.2440); experiment: percent reduction in TR-FRET probe signal relative to DMSO control; higher = stronger displacement of ATP-site probe (binding); conditions: 1 µM; incubation time 1 h

Row | SMILES | percent reduction in TR-FRET probe signal
1 | C[C@@H]1COCCN1c1cc(C2(S(C)(=O)=O)CC2)nc(-c2cccc3[nH]ccc23)n1 | 0.253 ± 7.1%
2 | Cc1ccc(C(=O)Nc2ccc(CN3CCN(C)CC3)c(C(F)(F)F)c2)cc1C#Cc1cnc2[nH]ncc2c1 | 29.4 ± 11%
3 | Cn1cc(C=C2C(=O)Nc3cccnc32)c2ccccc21 | -3.06 ± 6%
4 | C=CC(=O)Nc1cccc(Nc2nc(Nc3ccc(Oc4ccnc(C(=O)NC)c4)cc3)ncc2F)c1 | -4.93 ± 4.3%
5 | COc1cc2ncnc(Oc3ccc(CC(=O)Nc4cnn(C(C)C)c4)cc3)c2cc1OC | 5.15 ± 13%
6 | COc1cc2nccc(Oc3ccc(NC(=O)C4(C(=O)Nc5ccc(F)cc5)CC4)cc3)c2cc1OC | -3.97 ± 6.1%
7 | CCNC(=O)Nc1ccc(-c2nc3c(c(N4CCOC[C@@H]4C)n2)CCN(C2COC2)C3)cc1 | 13.6 ± 12%
8 | CC(O)C(=O)O.CC(O)C(=O)O.CN1CCN(c2ccc3nc(-c4c(N)c5c(F)cccc5[nH]c4=O)[nH]c3c2)CC1 [Dovitinib (TKI-258) Dilactic Acid] | 10.5 ± 12%
9 | CN1CCC(Nc2nc(Nc3ccc(Oc4ccccc4)cc3)c3c(=O)[nH]cc(Br)c3n2)CC1 | 35.3 ± 9.5%
10 | C[C@H]1[C@H](C)CC[C@]2(C(=O)O)CC[C@]3(C)C(=CC[C@@H]4[C@@]5(C)C[C@@H](O)[C@H](O)[C@@](C)(CO)[C@@H]5CC[C@]43C)[C@H]12 [Asiatic Acid] | -8.28 ± 13%
11 | Cl.Cl.Fc1cc(-c2cccc3ncc(-c4cnn(C5CCNCC5)c4)nc23)cc(F)c1CN1CCOCC1 | 10.7 ± 13%
12 | CNc1nc(Nc2cn(C(C)(C)C#N)nc2C)ncc1C(F)(F)F | -10.7 ± 11%
13 | CC(C)NC[C@@H](C(=O)N1CCN(c2ncnc3c2[C@H](C)C[C@H]3O)CC1)c1ccc(Cl)cc1 | 11.4 ± 8.1%
14 | CNC(=O)c1cc(Oc2ccc(NC(=O)Nc3ccc(Cl)c(C(F)(F)F)c3)cc2)ccn1.Cc1ccc(S(=O)(=O)O)cc1 [Sorafenib Tosylate] | 17 ± 12%
15 | N#C/C(=C(/N)Sc1ccc(N)cc1)c1ccccc1C(F)(F)F | 2.78 ± 13%
16 | Cc1ccc(-c2nn(C(C)(C)C)c3ncnc(N)c23)cc1 | -1.9 ± 8.7%
17 | CNC(=O)c1cc(Oc2ccc3nc(N[C@@H]4CCCC[C@H]4O)sc3c2)ccn1 | -6.41 ± 1.1%

Row | SMILES | percent reduction in TR-FRET probe signal
18 | NC(=O)c1ncn([C@@H]2O[C@H](CO)[C@@H](O)[C@H]2O)c1N [AICAR (Acadesine)] | -1.92 ± 11%
19 | Cc1ccccc1CN1C2=NCCN2C(=O)C2=C1CCN(Cc1ccccc1)C2 [TIC10 Analogue] | -7.4 ± 3.3%
20 | C=CCc1ccc(O)c(-c2ccc(O)c(CC=C)c2)c1 [Honokiol] | 1.65 ± 8.9%
21 | CNC(=O)c1cccc(-c2ccc3c(N4CCOC[C@@H]4C)nc(N4CCOC[C@@H]4C)nc3n2)c1 [Vistusertib (AZD2014)] | 9.57 ± 9.3%
22 | CCN1CCN(Cc2ccc(C(=O)Nc3ccc(C)c(Oc4ccc5c(c4)CC(=O)N5)c3)cc2C(F)(F)F)CC1 | -7.33 ± 8.7%
23 | COc1cc(Nc2ncc(F)c(Nc3ccc4c(n3)NC(=O)C(C)(C)O4)n2)cc(OC)c1OC [R406 (free base)] | 87.4 ± 6%
24 | CC(C)CC(=O)Nc1n[nH]c2c1CN(C(=O)C1CCN(C)CC1)C2(C)C | -0.07 ± 7.6%
25 | Cc1cc(NC(=O)c2cccc(NC(=O)/C=C/CN(C)C)c2)ccc1Nc1nccc(-c2cccnc2)n1 | -7.17 ± 15%
26 | CCN(CC)CCCCNc1ncc2cc(-c3cc(OC)cc(OC)c3)c(NC(=O)NC(C)(C)C)nc2n1 | -17.7 ± 31%
27 | Cc1cc(F)c(Nc2ncnc3cc(OCc4ccccc4)ccc23)cc1O.Cl | 29.8 ± 17%
28 | CNC(=O)c1ccccc1Sc1ccc2c(/C=C/c3ccccn3)n[nH]c2c1 [Axitinib] | 52.4 ± 18%
29 | O=c1cc(N2CCOCC2)oc2c(-c3ccccc3)cccc12 | -4.66 ± 9.2%
30 | Cn1ncc(Cl)c1-c1cc(C(=O)N[C@H](CN)Cc2ccc(F)c(F)c2)oc1Cl | 33.2 ± 9.4%
31 | O=[N+]([O-])c1cnc(Sc2nnc(O)n2-c2ccc3c(c2)OCCO3)s1 | 0.0867 ± 3.4%
32 | C=CC(=O)Nc1cc(Nc2nccc(-c3cn(C)c4ccccc34)n2)c(OC)cc1N(C)CCN(C)C | -8.86 ± 8.3%
33 | CC[C@H](CO)Nc1nc(NCc2ccccc2)c2ncn(C(C)C)c2n1 [Roscovitine (Seliciclib,CYC202)] | -4.47 ± 5.4%
